# Measurements published in the supplement of paper PMC12282887.
# ± gives the standard deviation of the averaged measurements.
# Test system: E. coli BW25113 marRABp lux reporter
# Assay: promoter activity interaction Z-score (Lux/OD deviation from empty-vector control); higher = stronger promoter induction by the compound
# Experimental: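 E. coli BW25113 (wild type or ΔmarA/ΔsoxS/Δrob) carrying pTU175 luxCDABE promoter reporters was grown in LB in 384-well plates at 37°C with each of 94 compounds at 4 two-fold concentrations, in biological duplicates. Luminescence and OD600 were read every 30 min for 12 h and integrated as AUC over 8 h (0-8 h WT, 1-9 h mutants). Lux AUC was divided by OD AUC; the interaction score is the residual of a Huber robust fit of each promoter against the empty-vector control, then Z-transformed per promoter.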
smiles,measurement,setting,value
CO[C@H]1/C=C/O[C@@]2(C)Oc3c(C)c(O)c4c(O)c(c(/C=N/N5CCN(C)CC5)c(O)c4c3C2=O)NC(=O)/C(C)=C\C=C\[C@H](C)[C@H](O)[C@@H](C)[C@@H](O)[C@@H](C)[C@H](OC(C)=O)[C@@H]1C [Rifampicin],promoter activity interaction Z-score,"1 µg/ml, genetic background: wild type",-0.547 ± 0.12
same,promoter activity interaction Z-score,"1 µg/ml, genetic background: ΔmarA",-0.978 ± 0.48
same,promoter activity interaction Z-score,"1 µg/ml, genetic background: Δrob",-0.432 ± 0.12
same,promoter activity interaction Z-score,"1 µg/ml, genetic background: ΔsoxS",-0.415 ± 0.079
same,promoter activity interaction Z-score,"2.1 µg/ml, genetic background: wild type",-0.461 ± 0.4
same,promoter activity interaction Z-score,"2.1 µg/ml, genetic background: ΔmarA",-1.18 ± 0.22
same,promoter activity interaction Z-score,"2.1 µg/ml, genetic background: Δrob",-0.469 ± 0.39
same,promoter activity interaction Z-score,"2.1 µg/ml, genetic background: ΔsoxS",-0.423 ± 0.032
same,promoter activity interaction Z-score,"4.1 µg/ml, genetic background: wild type",-1.1 ± 0.31
same,promoter activity interaction Z-score,"4.1 µg/ml, genetic background: ΔmarA",-1.23 ± 0.38
same,promoter activity interaction Z-score,"4.1 µg/ml, genetic background: Δrob",-0.719 ± 0.14
same,promoter activity interaction Z-score,"4.1 µg/ml, genetic background: ΔsoxS",-0.7557 ± 0.006
Cn1c(=O)[nH]c2[nH]c(=O)[nH]c2c1=O [1-Methyluric acid],promoter activity interaction Z-score,"11.4 µg/ml, genetic background: wild type",0.0849 ± 0.054
same,promoter activity interaction Z-score,"11.4 µg/ml, genetic background: ΔmarA",-0.0996 ± 0.1
same,promoter activity interaction Z-score,"11.4 µg/ml, genetic background: Δrob",-0.0237 ± 0.035
same,promoter activity interaction Z-score,"11.4 µg/ml, genetic background: ΔsoxS",-0.145 ± 0.068
same,promoter activity interaction Z-score,"22.8 µg/ml, genetic background: wild type",-0.0689 ± 0.41
same,promoter activity interaction Z-score,"22.8 µg/ml, genetic background: ΔmarA",-0.0515 ± 0.28
same,promoter activity interaction Z-score,"22.8 µg/ml, genetic background: Δrob",-0.217 ± 0.19
same,promoter activity interaction Z-score,"22.8 µg/ml, genetic background: ΔsoxS",-0.242 ± 0.1
same,promoter activity interaction Z-score,"45.5 µg/ml, genetic background: wild type",-0.206 ± 0.59
same,promoter activity interaction Z-score,"45.5 µg/ml, genetic background: ΔmarA",-0.417 ± 0.023
same,promoter activity interaction Z-score,"45.5 µg/ml, genetic background: Δrob",-0.419 ± 0.29
same,promoter activity interaction Z-score,"45.5 µg/ml, genetic background: ΔsoxS",-0.415 ± 0.043
same,promoter activity interaction Z-score,"91.1 µg/ml, genetic background: wild type",-0.367 ± 0.052
same,promoter activity interaction Z-score,"91.1 µg/ml, genetic background: ΔmarA",0.16 ± 0.19
same,promoter activity interaction Z-score,"91.1 µg/ml, genetic background: Δrob",-0.423 ± 0.058
same,promoter activity interaction Z-score,"91.1 µg/ml, genetic background: ΔsoxS",-0.211 ± 0.17
Oc1cc(O)c2c(c1)O[C@@H](c1ccc(O)c(O)c1)[C@H](O)C2 [Catechin],promoter activity interaction Z-score,"18.1 µg/ml, genetic background: wild type",0.176 ± 0.43
same,promoter activity interaction Z-score,"18.1 µg/ml, genetic background: ΔmarA",-0.0258 ± 0.23
same,promoter activity interaction Z-score,"18.1 µg/ml, genetic background: Δrob",0.052 ± 0.11
same,promoter activity interaction Z-score,"18.1 µg/ml, genetic background: ΔsoxS",-0.135 ± 0.017
same,promoter activity interaction Z-score,"36.3 µg/ml, genetic background: wild type",-0.308 ± 0.32
same,promoter activity interaction Z-score,"36.3 µg/ml, genetic background: ΔmarA",-0.311 ± 0.035
same,promoter activity interaction Z-score,"36.3 µg/ml, genetic background: Δrob",-0.0876 ± 0.28
same,promoter activity interaction Z-score,"36.3 µg/ml, genetic background: ΔsoxS",-0.0441 ± 0.25
same,promoter activity interaction Z-score,"72.6 µg/ml, genetic background: wild type",0.00953 ± 0.33
same,promoter activity interaction Z-score,"72.6 µg/ml, genetic background: ΔmarA",-0.104 ± 0.28
same,promoter activity interaction Z-score,"72.6 µg/ml, genetic background: Δrob",-0.105 ± 0.045
same,promoter activity interaction Z-score,"72.6 µg/ml, genetic background: ΔsoxS",-0.241 ± 0.033
same,promoter activity interaction Z-score,"145.1 µg/ml, genetic background: wild type",-0.286 ± 0.36
same,promoter activity interaction Z-score,"145.1 µg/ml, genetic background: ΔmarA",-0.359 ± 0.22
same,promoter activity interaction Z-score,"145.1 µg/ml, genetic background: Δrob",-0.128 ± 0.36
same,promoter activity interaction Z-score,"145.1 µg/ml, genetic background: ΔsoxS",-0.183 ± 0.067
